Assay outcomes (PubChem BioAssay)
Only a selection was taken, and hits are over-represented in it overall.
VACV Venus inh: vaccinia inhibition (Venus reporter); Vaccinia virus Venus reporter expression, fluorescence; AID 720580; 0.46% of 330,000 active; Potency, µM (titrated, usually from 36.5 µM), inactives show at the top dose activity change, negative = inhibition, usual class: inhibitors; calls by dose curve; tested in A549 cells; note: potency is the fitted concentration of half-maximal effect; % is set by controls: 0 for no effect and ±100 for the full control effect; nearly all actives have a fitted effect of over 30% in size
Vaccinia mCherry: vaccinia inhibition (mCherry reporter); Vaccinia virus mCherry reporter infection, fluorescence; Potency, µM (titrated, usually from 36.5 µM), without a hit: top-dose activity change, negative = inhibition, most hits filed as inhibitors; 0.63% of 310,000 active; AID 720579; calls by dose curve; tested in A549 cells; note: potency is the fitted concentration of half-maximal effect; % is set by controls: 0 for no effect and ±100 for the full control effect; nearly all actives have a fitted effect of over 35% in size
Shiga toxin inh: blocks Shiga toxin action in Vero cells. Vero cells, Shiga toxin protein synthesis inhibition reporter. inhibition, % at 38.7 µM. 9.2% of 290,000 active. AID 2315; in the data active = inhibition mostly above about 28%, no sharp cut-off; inactive = mostly below about 43%; note: 0% is about no effect
LASV entry inh: blocks Lassa virus binding to or entry into cells; AID 540256; Potency, µM (series often up to 37.9 µM), without a hit: at the top dose activity change, negative = inhibition, hits mostly inhibitors; 1.2% of 300,000 active; Lassa virus pseudotype entry inhibition, cell reporter; calls by dose curve; tested in HEK293 cells; note: potency is the fitted concentration of half-maximal effect; % is set by controls: 0 for no effect and ±100 for the full control effect; nearly all actives have a fitted effect of over 50% in size
CHX counter: counter-screen for Shiga toxin inhibitors: cycloheximide protein synthesis inhibition; cell reporter, cycloheximide protein synthesis inhibition counterscreen; max response, %; 12% of 300,000 active; AID 2314; in the data active = max response mostly above about 13%, no sharp cut-off; inactive = mostly below about 14%; note: read at 38.3 µM for the half of the compounds with a filed dose; 0% is about no effect
MARV entry inh: Marburg virus entry inhibition; Marburg virus pseudotyped entry inhibition, cell reporter; AID 540276; Potency, µM (highest dose often 37.8 µM), for inactives: at the highest dose activity change, negative = inhibition, usual class: inhibitors; 1.8% of 300,000 active; calls by dose curve; tested in HEK293 cells; note: potency is the fitted concentration of half-maximal effect; % is set by controls: 0 for no effect and ±100 for the full control effect
An asterisk follows results filed as active; i = inactive; ? = inconclusive; · = no result shown; + = active, no number; [ ] = remark or other dose.

SMILES	VACV Venus inh	Vaccinia mCherry	Shiga toxin inh	LASV entry inh	CHX counter	MARV entry inh
CC1(C)CC(=O)C(C=NCc2ccc3c(c2)OCO3)=C(O)C1	·	·	-4	-8%	+	?
COC(=O)C(Cc1c[nH]c2ccccc12)NC(=O)COc1cccc(C)c1 (stereo not given)	0%	-8%	·	?	·	·
CCOc1ccccc1/C=N/n1c(C)nc2ccccc2c1=O	·	·	-9	·	-8	·
O=C(Nc1ccc2c(c1)OCO2)c1cnccn1	-1%	-10%	88*	·	21*	26%[46.1 µM]
C/C(NC(=O)c1cccs1)=C1\C(=O)C[C@@H]2[C@H]1C2(C)C	-19%	·	29	2%	15*	14%
Cc1cc(O)c(C)c(O)c1/C=N/NC(=O)c1cccnc1	-23%	?	-4	?	1	10µM*
COc1ccc(-c2noc(N3CCC(C(=O)Nc4ccc(F)cc4)CC3)n2)cc1	-23%	i	4	·	-2	·
COc1ccc(S(=O)(=O)N2CCN(Cc3nc4ccc(C)cc4o3)CC2)cc1OC	1%	-6%	·	-2%[46.1 µM]	·	·
O=C(Nc1ccc(Cl)cc1)C1CCCN(c2cnccn2)C1 (stereo not given)	·	·	23	·	24*	·
O=[N+]([O-])c1c(NCCCO)cc(Sc2ccc(Cl)cc2)c2nonc12	-19%	-3%	9	?	-1	11µM*
O=[N+]([O-])c1cccc(-c2cc(-c3cc(Br)ccc3O)[nH]n2)c1	?	?	86*	?	24*	?
CCOC(=O)c1c(C)[nH]c(C(=O)Nc2ccc3c(c2)OCO3)c1C	·	·	53*	·	41*	·
Cc1ccc(CNC(=O)C2CCCCN2S(=O)(=O)c2ccc(F)cc2)cc1 (stereo not given)	-7%	-11%	·	-22%[46.1 µM]	·	·
COc1ccc(Br)cc1C(=O)Nc1ccc(-c2nc3ncccc3o2)cc1C	-2%	0%	·	-2%[46.1 µM]	·	?
C/C(=N\NC(N)=O)c1ccccc1	-7%	-7%	18	2%	-4	17%[46.1 µM]
COc1cccc(OCCCCn2c(-c3ccc(Cl)cc3)nc3ccccc3c2=O)c1	-2%	-11%	·	25%[46.1 µM]	·	27%[46.1 µM]
CC(C)(C)n1cnc2cc(NCc3ccccc3O)ccc21	-20%	-23%	66*	17%	49*	?
Cc1ccc(-c2nc3cc(Cl)ccc3o2)cc1	-13%	-12%	123*	?	46*	?
O=Cc1sc(Nc2ccccc2)nc1Cl	·	·	25	·	18*	·
O=C(N/N=C/CCc1ccccc1)c1ccccc1	-2%	6%	53*	?	37*	4%
CN(C)CCCN(C(=O)c1sc2ccccc2c1Cl)c1nc2ccc(F)cc2s1	-10%	i	79*	?	37*	?
N#C/C(=C\c1ccc(-c2nc3ccccc3s2)o1)C(N)=O	-3%	-15%	50*	?	38*	-7%
CC(C)CC(=O)Nc1ccc2c(c1)OCO2	-4%	-9%	30	?	19	?
CCN(CC)c1ccc(CN(C(=O)Cc2coc3ccc(C)cc23)C2CCS(=O)(=O)C2)cc1 (stereo not given)	-10%	-14%	·	?	·	-15%[46.1 µM]
O=Cc1cc2ccccc2nc1SCc1ccc(Cl)c(Cl)c1	-3%	-8%	-7	?	12	2.2µM*
SMILES	VACV Venus inh	Vaccinia mCherry	Shiga toxin inh	LASV entry inh	CHX counter	MARV entry inh
O=C(NN=Cc1ccccc1O)C1CC1	-12%	-26%	·	26%[46.1 µM]	·	-14%[46.1 µM]
CCOC(=O)C1CCN(c2c(N3CCCC(C(=O)OCC)C3)c(=O)c2=O)CC1 (stereo not given)	-1%	i	-2	-14%	-5	-5%
O=[N+]([O-])c1cc(C(F)(F)F)ccc1NCCc1c[nH]c2ccccc12	-14%	-29%	54*	-5%	10*	?
CCCNCc1nnc(-c2ccccc2Cl)o1	-9%	i	32	?	7	?
C/C(=N\Nc1ccc(C(=O)O)cc1)c1ccc(-n2ccnc2)cc1	5%	-7%	88*	?	74*	-11%[46.1 µM]
COC(=O)CSc1ncnc2c1sc1nc3c(cc12)COC(C)(C)C3	-6%	-17%	-3	·	6	8%[46.1 µM]
Nn1c(SCc2ccc(F)cc2)nnc1-c1cccnc1	-21%	-5%	19	13%	7	2%
CS(=O)(=O)n1nc(-c2ccccc2)nc1N	-10%	?	-10	2%	-1	7%
O=C(NCc1ccccc1)c1nc2ccccc2s1	-17%	i	37	-21%	23*	-1%
COc1ccc(/C=C/c2ccc3cccc(O)c3n2)c(OC)c1OC	·	·	113*	·	39*	·
O=C(CSc1oc(-c2ccc(F)cc2)nc1S(=O)(=O)c1ccc(Cl)cc1)c1ccccc1	-21%	-25%	·	?	·	?
COc1ccccc1-c1nc(SCC(=O)c2ccc(Cl)cc2)n[nH]1	-3%	7%	·	-3%[46.1 µM]	·	3%[46.1 µM]
COc1ccc(Br)c2c1-c1nc(NC(=O)c3cccc(C)c3)sc1C2	-7%	-13%	·	-13%[46.1 µM]	·	3%[46.1 µM]
Cc1nn(CCCC(=O)Nc2cccc(F)c2)c(=O)c2c1sc1ccccc12	-9%	-9%	·	-10%[46.1 µM]	·	?
Cc1ncc2c(c1CNC(=O)c1ccc3c(c1)OCO3)CCN(C(=O)c1scc3c1CCCC3)C2	9%	-10%	·	·	·	·
CSC1=NC(=O)C2=C3CC(C)(C)OCC3SC2=N1 (stereo not given)	·	·	·	·	·	14%[46.1 µM]
O=C1OCCN1c1c(-c2ccccc2)c(N2CCOCC2)nc2ccccc12	-1%	-9%	·	·	·	·
O=C(O)c1cccc(S(=O)(=O)NCCc2ccccc2)c1	-11%	-1%	-11	26%	-2	?
Fc1cccc(NC(=S)NC2CCCCCCC2)c1	·	·	75*	·	35*	·
CC(C)CC(NC(N)=O)C(=O)Nc1ccc2c(c1)OCO2 (stereo not given)	·	·	49	·	30*	·
COc1ccc(/C=N/n2cncn2)cc1Cn1cc([N+](=O)[O-])cn1	·	·	21	·	-3	·
COc1ccccc1-c1noc(CSc2nnc(Cc3ccccc3)n2-c2ccc(C)c(C)c2)n1	-15%	-12%	·	-21%[46.1 µM]	·	4%[46.1 µM]
Cc1ccc(/C=C(/C#N)C(=O)NC(=O)Oc2ccccc2)cc1	-11%	-14%	17	?	16	?
Cc1cc(C(=O)N(C)C2CCCCC2)no1	·	·	4	·	-1	·
Cc1ccccc1OCCCC(=O)Nc1ccc2c(c1)OCO2	·	·	+	-8%	32*	13%
N#Cc1ccc(CSc2nnc(Nc3ccccc3)s2)cc1	-14%	-20%	-4	11%	-3	-21%[46.1 µM]
COc1ccccc1CCC(=O)Nc1ccc(C)cc1Cl	-29%	-25%	90*	5%	55*	-9%[46.1 µM]
COc1ccc(/C=C/C(=O)Oc2ccc(/C=N/NC(=O)c3ccncc3)cc2)cc1	-4%	-14%	-13	·	5	29%[46.1 µM]
